{"source": "PubChem BioAssay AID588453", "about": "(National Center for Advancing Translational Sciences (NCATS), 2011)", "note": "The campaign covered roughly 390,000 compounds. About 4,000 (1%) were called active. Inconclusive results (about 4%) are left out. The full list was thinned out, with actives kept by preference. A number with no mark means an inactive call. Calls come from the whole dose curve; as a rule, active = well fitted inhibition curve with a large enough effect; inconclusive = small, poorly fitted or top-dose-only effect; inactive = no such curve, though single readings can be large or run the other way. % is set by controls: 0 for no effect and ±100 for the full control effect; potency is the fitted concentration of half-maximal effect."}
{"biological_target": "Thioredoxin reductase 1, cytoplasmic (Rattus norvegicus) (UniProt O89049)", "sequence (O89049 whole entry, looked up)": "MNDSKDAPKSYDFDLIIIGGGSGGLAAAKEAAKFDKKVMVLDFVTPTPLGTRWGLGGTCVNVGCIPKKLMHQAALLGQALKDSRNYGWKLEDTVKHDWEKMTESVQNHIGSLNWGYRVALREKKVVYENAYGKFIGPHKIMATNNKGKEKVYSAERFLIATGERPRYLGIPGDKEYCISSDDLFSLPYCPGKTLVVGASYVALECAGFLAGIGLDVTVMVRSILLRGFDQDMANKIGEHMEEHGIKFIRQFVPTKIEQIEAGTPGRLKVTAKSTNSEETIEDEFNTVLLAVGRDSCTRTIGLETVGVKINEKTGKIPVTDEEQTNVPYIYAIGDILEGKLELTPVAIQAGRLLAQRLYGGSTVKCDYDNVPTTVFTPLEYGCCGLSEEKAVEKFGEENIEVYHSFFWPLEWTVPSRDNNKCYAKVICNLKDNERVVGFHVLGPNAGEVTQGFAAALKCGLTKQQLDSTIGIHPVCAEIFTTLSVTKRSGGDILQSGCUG", "test": "qHTS Assay for Inhibitors of Mammalian Selenoprotein Thioredoxin Reductase 1 (TrxR1): qHTS; note: nearly all actives have a fitted effect of over 65% in size", "conditions": "recombinant rTrxR1, NADPH fluorescence consumption, selenite substrate; series mostly up to 114 µM; activity change, negative = inhibition: at the top concentration", "procedure,_shortened": "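Rat TrxR1 (90 nM in the dispensed reagent) was pre-reduced with 400 uM NADPH for 5 min at room temperature, then incubated with compound for 15 min. After 400 uM selenite was added, NADPH fluorescence (Ex 340/Em 450 nm) was followed for 8 min.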"}
{"smiles": "NC(=O)C[C@@H]1NC(=O)CNC(=O)c2cc([N+](=O)[O-])cc(I)c2NCCC(C(N)=O)NC1=O", "note": "(some centres undefined)", "activity change, negative = inhibition": "-2.64% [at 57.1 µM]"}
{"smiles": "CC(C)c1ccc(NC(=O)CN(C)S(=O)(=O)c2ccc3c(c2)c(=O)n(C)c(=O)n3C)cc1", "activity change, negative = inhibition": "-3.44%"}
{"smiles": "CCCCC(CCCC)c1ccc(C=Nc2ccc(/C=C/c3ccnc4ccccc34)cc2)cc1", "activity change, negative = inhibition": "-17.9%"}
{"smiles": "CCCS(=O)(=O)C(=C1Nc2ccccc2N1)S(=O)(=O)CCC", "activity change, negative = inhibition": "-18.4%"}
{"smiles": "O=C(NCc1ccc(F)cc1)c1ccc(Cn2c(SCc3ccc(F)cc3)nc3cccnc32)cc1", "activity change, negative = inhibition": "16.5%"}
{"smiles": "Cc1ccccc1CN1CCN(CC(=O)NCc2ccccn2)C1=O", "activity change, negative = inhibition": "2.68%"}
{"smiles": "CC(C)c1ccc(S(=O)(=O)Nc2ccc(O)c(Sc3nc4ccccc4s3)c2)cc1", "activity change, negative = inhibition": "-12.7%"}
{"smiles": "CC(C)(C)c1ccc(C(CC(=O)O)NS(=O)(=O)Cc2ccccc2)cc1", "note": "(centres undefined)", "activity change, negative = inhibition": "26.7%"}
{"smiles": "O=C(NCCCc1ccccc1)c1ccc2c(c1)sc1nc(-c3ccc(F)cc3)cn12", "activity change, negative = inhibition": "3.74%"}
{"smiles": "CC(CCCc1ccccc1)NC(=O)c1nn(-c2ccc(Cl)cc2)nc1CO", "note": "(centres undefined)", "activity change, negative = inhibition": "15%"}
{"smiles": "CC1(C)Cc2ccccc2-c2c[nH]c(=O)n21", "activity change, negative = inhibition": "3.99%"}
{"smiles": "Cc1scc(C(=O)NNC(=S)NCC(C)C)c1C", "activity change, negative = inhibition": "5.78%"}
{"smiles": "CCc1ccccc1NC(=O)CSc1nc(C)c(C(=O)Nc2ccccc2)c(-c2ccc(Cl)cc2)c1C#N", "Potency": "inactive"}
{"smiles": "CC(=O)N(CN1C(=O)C2C3C=CC(C3)C2C1=O)c1cccc(Cl)c1", "note": "(centres undefined)", "activity change, negative = inhibition": "9.83% [at 11.4 µM]"}
{"smiles": "COCCNC(=O)CSc1nc(-c2ccccc2)[nH]c1-c1ccc(C)cc1", "activity change, negative = inhibition": "13.8%"}
{"smiles": "OC[C@H]1O[C@@H](n2cnc3c(NC4CCCC4)ncnc32)[C@H](O)[C@H]1O", "activity change, negative = inhibition": "-0.561%"}
{"smiles": "Cc1ccc(/C=C/C(=O)OCC(=O)NCc2ccc(Cl)cc2)o1", "activity change, negative = inhibition": "-13.7%"}
{"smiles": "Cc1cccc(-c2nc(CS(=O)CC(=O)NC(C)CCc3ccccc3)c(C)o2)c1", "note": "(centres undefined)", "Potency": "17.8 µM (active)"}
{"smiles": "CCN(c1ccc(Cl)cc1)S(=O)(=O)c1nnc(NC(=O)c2ccco2)s1", "activity change, negative = inhibition": "1.56%"}
{"smiles": "CC(C)(C)N1CC(c2nc3ccccc3n2Cc2ccc(F)cc2)CC1=O", "note": "(centres undefined)", "activity change, negative = inhibition": "6.6%"}
{"smiles": "CCOC(=O)c1c(NC(=O)CSc2cn(CCNC(=O)c3cccc(C(F)(F)F)c3)c3ccccc23)sc2c1CCC2", "activity change, negative = inhibition": "16.1% [at 11.4 µM]"}
{"smiles": "O=C(Cn1c[n+](CC(=O)c2ccc([N+](=O)[O-])cc2)cn1)c1ccc([N+](=O)[O-])cc1", "activity change, negative = inhibition": "-30.7%"}
{"smiles": "CCn1cc(CN2CCC(n3nccc3NC(=O)CCCc3ccccc3)CC2)c(C)n1", "activity change, negative = inhibition": "18.4%"}
{"smiles": "COC(=O)c1ccc(NC(=O)CSc2n[nH]c(-c3ccccc3)n2)cc1", "activity change, negative = inhibition": "14.1% [at 57.1 µM]"}
{"smiles": "COc1ccc(-c2nc(CS(=O)CC(=O)NCc3ccccn3)c(C)o2)cc1", "note": "(centres undefined)", "Potency": "7.08 µM (active)"}
{"smiles": "COc1ccc(S(=O)(=O)N/N=C\\c2ccc(OC)c(COc3ccc(C)cc3[N+](=O)[O-])c2)cc1", "activity change, negative = inhibition": "-5.22%"}
{"smiles": "CCc1nc2ccc(C(=O)N3CCN(c4cc(Cl)ccc4C)CC3)cc2nc1CC", "activity change, negative = inhibition": "9.4% [at 57.1 µM]"}
{"smiles": "Cc1ccc(S(=O)(=O)N(C)C)cc1NC(=O)C1Cc2ccccc2CN1C(=O)c1ccco1", "note": "(centres undefined)", "Potency": "39.8 µM (active)"}
{"smiles": "O=C(Nc1cccc(Cl)c1)c1csnn1", "activity change, negative = inhibition": "12%"}
{"smiles": "Cc1ccc(S(=O)(=O)N(Cc2nc(-c3ccc(Cl)cc3)no2)C2CCCCC2)cc1", "activity change, negative = inhibition": "32.3%"}
{"smiles": "COc1ccc(N2CCN(C(=O)CSCc3nc(-c4ccccc4Cl)oc3C)CC2)cc1", "activity change, negative = inhibition": "7.44%"}
{"smiles": "O=C(Nc1ccccc1)/C(=C\\c1ccco1)NC(=O)c1ccco1", "Potency": "50.1 µM (active)"}
{"smiles": "O=C(NCc1cccnc1)C(=O)NCC(c1cccnc1)N1CCN(c2ccccc2)CC1", "note": "(centres undefined)", "activity change, negative = inhibition": "0.912%"}
{"smiles": "CCC(=O)N1CCc2cc(Br)cc(S(=O)(=O)CCC(=O)NCc3ccccc3OC)c21", "activity change, negative = inhibition": "13.2%"}
{"smiles": "COCCNC(=O)Nc1ccc2nc(-c3ccco3)c(-c3ccco3)nc2c1", "Potency": "3.16 µM (active)"}
{"smiles": "COCCCn1c(-c2cccs2)nc2nc3ccccc3nc21", "activity change, negative = inhibition": "182%"}
{"smiles": "CN(C)c1cccc2ccccc12", "activity change, negative = inhibition": "-16.8%"}
{"smiles": "NC(=O)CC[C@@H]1NC(=O)[C@H](CO)NC(=O)c2cc([N+](=O)[O-])cc(I)c2NCC[C@@H](C(N)=O)NC1=O", "Potency": "70.8 µM (active)"}
{"smiles": "c1ccc(C2c3[nH]c4ccccc4c3CCN2Cc2cccn2-c2cccnc2)nc1", "note": "(centres undefined)", "Potency": "50.1 µM (active)"}
{"smiles": "CCn1c(SCC(=O)NCc2ccco2)nnc1-c1ccc(N)cc1", "activity change, negative = inhibition": "9.16% [at 57.1 µM]"}
{"smiles": "CCOC(=O)c1cnc2sccn2c1=O", "activity change, negative = inhibition": "22.6%"}
{"smiles": "O=C(NC(=S)NC1CCSC1=O)c1ccccc1F", "note": "(centres undefined)", "activity change, negative = inhibition": "9.7%"}
{"smiles": "N#Cc1ccc[n+](CC(=O)c2ccc(F)cc2)c1", "activity change, negative = inhibition": "-15.1%"}
{"smiles": "Cc1nc2ccc(S(=O)(=O)N(CC(=O)Nc3ccc(F)cc3)Cc3ccccc3)cc2s1", "activity change, negative = inhibition": "7.96% [at 57.1 µM]"}
{"smiles": "COc1cc(Cl)c(C)cc1NC(=O)CCc1nc2cccnc2n1Cc1cccs1", "activity change, negative = inhibition": "10.8%"}
{"smiles": "CCOc1ccc(N2C(=O)/C(=C/c3ccc(C)o3)N(C)C2=S)cc1", "Potency": "31.6 µM (active)"}
{"smiles": "Cc1cc(C)c2oc(C(=O)Nc3c(C(=O)Nc4ccccc4)oc4ccccc34)cc(=O)c2c1", "activity change, negative = inhibition": "29%"}
{"smiles": "O=C(CC(n1cncn1)C(Cl)(Cl)Cl)c1ccc([N+](=O)[O-])cc1", "note": "(centres undefined)", "Potency": "3.55 µM (active)"}
{"smiles": "O=C(Nc1ccc2nc(SCCOc3ccccc3Cl)sc2c1)c1ccco1", "activity change, negative = inhibition": "-8.93%"}
